Among the data in PubChem BioAssay AID1963822 (ICCB-Longwood Screening Facility, Harvard Medical School, 2024) are z-score values, retold here.

Where “and” joins values, the source holds several entries; their conditions need not be identical. Equal entries are not always repeated. Out of some 55,000 compounds screened, about 90 (0.2%) were called active. The rule behind the calls is not given here. The sample as a whole holds a higher share of actives than the screen did. The source holds several records for some structures; these can differ, active in one and inactive in another.

A short description of this assay: anaerobic choline-dependent bacterial growth inhibition – minimal medium, absorbance (AID 1963822). As to conditions: Gram-negative bacterium anaerobic choline minimal medium.
Where [1] appears, read: measured here: choline growth z-score, timepoint 1, stronger effect = lower value.

For the compound `COc1ccc(NC(=O)c2cccc(-c3nc(-c4ccc(F)cc4)no3)c2)cc1OC`, the z-score was -1 (inactive) (stronger effect = lower value) and -0.62 under setting [1].
Consider `CCCCC(=O)Nc1cc(N2CCn3c(nc4ccccc43)C2)ccc1C`, for which the z-score runs as follows: (stronger effect = lower value) -0.54 (inactive); under setting [1], 0.09.
On to `Cc1nc(-c2csc(S(=O)(=O)NCc3ccccc3Cl)c2)sc1C`, for which the z-score runs as follows: (stronger effect = lower value) -0.96 (inactive); under setting [1], -0.18.
In the case of `Cn1c(=O)oc2cc(S(=O)(=O)N3CCC4(CC3)Nc3cc(F)ccc3-n3cccc34)ccc21`, the z-score runs as follows: (stronger effect = lower value) -0.55 (inactive); under setting [1], 0.11.
In the case of `CCOc1ccc(-c2cc(C(=O)Oc3ccc(OC)cc3)no2)cc1`, the z-score (stronger effect = lower value) was -0.02 (inactive) and the z-score under setting [1] was 0.37.
Take `Cc1nn(CC(=O)NCCc2c[nH]c3ccccc23)c(=O)c2noc(C)c12`: the z-score runs as follows: (stronger effect = lower value) -1.18 (inactive); under setting [1], -0.02.
The matching figures for `C=CCn1c(=O)c(=O)n(Cc2ccc(C(=O)N3CCC(N4CCCCC4)CC3)cc2)c2ccccc21`: 0.52 (inactive) and 0.14.
Turning to `CCOc1ccc(CNC(=O)C2(NS(=O)(=O)c3cccc4cccnc34)CCCCC2)cc1`, the z-score is, setting by setting: (stronger effect = lower value) 0.35 (inactive); under setting [1], 0.16.
For `CC(C)c1nnc(-c2cc3ccccc3n2CC(=O)N(C(C)C)C(C)C)o1` the same measures were -0.44 (inactive) and 0.05.
For `O=C(COc1ccccc1)Nc1noc(-c2ccccc2)n1` the same measures were -2.24 (inactive) and -0.92.
For `CC(C)NC(=O)N1CCCC(c2cccc(C(=O)NCc3ccc(Cl)cc3)c2)C1` (stereo not drawn) the same measures were 0.72 (inactive) and 0.1.
As to `COC(=O)C1=CN(C)S(=O)(=O)N=C1C`, the z-score was 1.05 (inactive) (stronger effect = lower value) and 0.71 under setting [1].
The matching figures for `O=C(CN(Cc1ccccc1)S(=O)(=O)c1ccc(Br)cc1)N1CCN(c2ccc(F)cc2)CC1`: 0.95 (inactive) and 0.76.
For `CCCN1C(=O)c2ccccc2Sc2cc(-c3noc(/C=C/c4ccccc4)n3)ccc21` the same measures were -0.13 (inactive) and 0.3.
For `Cc1cc(C)nc(SCCn2c(N3CCC(C)CC3)nc3c2c(=O)[nH]c(=O)n3C)n1` the same measures were 0.25 (inactive) and 0.24.
Regarding `Cc1ccc2c(c1)c1c(n2CC(O)CNCc2ccccc2)CCCC1` (stereo not drawn), the z-score was -2.96 (active) (stronger effect = lower value) and -0.69 under setting [1].
For `O=C(O)C1Nc2ccc(Cl)cc2C2C=CCC12` (stereo not drawn) the same measures were 1.42 (inactive) and 2.01.
For `O=C1CN(C(=O)CSc2ccc(Cl)cc2)c2ccccc2N1` the same measures were -2.07 (inactive) and -0.23.
Consider `O=c1c(S(=O)(=O)c2ccc(F)c(Cl)c2)c[nH]c2c(F)cc(Cl)cc12`, for which the z-score is -1.66 (inactive) (stronger effect = lower value) and -1.06 under setting [1].
The matching figures for `CCC(C)(C)NC(=O)CN(C)S(=O)(=O)c1cc2c(cc1Cl)NC(=O)CO2`: 0.45 (inactive) and -0.29.
For `Cc1ccc(OCc2nc3c4ccccc4ncn3n2)cc1`, the z-score was 0.29 (inactive) (stronger effect = lower value) and 0.48 under setting [1].
The matching figures for `COc1ccnc2c1c(=O)n(CC(=O)N1CCCc3ccccc31)c(=O)n2C`: 1.04 (inactive) and 0.31.
The matching figures for `O=C(CSc1ccccc1)N1CCN(Cc2cc(=O)n3nc(-c4ccccc4F)sc3n2)CC1`: 0.75 (inactive) and 0.13.
For `CCN1CCN(C(=O)c2cc(N(C)S(=O)(=O)c3ccccc3)ccn2)CC1` the same measures were 0.78 (inactive) and 0.89.
As for `COc1ccc(NS(=O)(=O)c2cc(-c3nc(-c4ccccc4)no3)sc2C)cc1OC`, the z-score by setting is: (stronger effect = lower value) 0.43 (inactive); under setting [1], -0.06.
For `Cc1noc2c1C(c1ccc(Cl)cc1)C1=C(CC(c3ccc(O)cc3)CC1=O)N2` (stereo not drawn) the same measures were -1.06 (inactive) and 0.58.
For `COc1ccc(-c2nn(-c3ccccc3)cc2C2CC(c3ccccc3)=NN2S(C)(=O)=O)cc1` (stereo not drawn) the same measures were 0.58 (inactive) and 0.97.
The matching figures for `O=C(Cc1nnc(NC(=O)Nc2cccc(Cl)c2)s1)NCc1ccccc1`: 0.49 (inactive) and 0.9.
Regarding `O=C(Cn1c(=O)c(=O)n(Cc2ccncc2)c2ncccc21)NCCN1CCCCC1`, the z-score is, setting by setting: (stronger effect = lower value) 1.65 (inactive); under setting [1], 0.64.
Consider `CN1CCC[C@@H]1CCO[C@](C)(c1ccccc1)c1ccc(Cl)cc1`, for which the z-score by setting is: (stronger effect = lower value) -1.24 (inactive) and -1.63 (active) and 0.92 (inactive); under setting [1], 0.36 and -2.85 and -1.59.
`O=C(NCCN1CCOCC1)C1CCN(c2cncnc2N2CCCCC2)CC1`: the z-score is, setting by setting: (stronger effect = lower value) 0.71 (inactive); under setting [1], 0.79.
Regarding `CCN1C(=O)c2ccccc2Sc2cc(-c3noc(-c4ccc5c(c4)OCO5)n3)ccc21`, the z-score by setting is: (stronger effect = lower value) 0.5 (inactive); under setting [1], 0.22.
The matching figures for `COCC(=O)Nc1ccc(-c2nc3ccccc3s2)cc1`: -0.9 (inactive) and -0.43.
For `COc1ccc(Cn2c(CCC(=O)Nc3cccc(C)c3C)nc3cccnc32)cc1` the same measures were 0.59 (inactive) and 0.56.
The matching figures for `COc1cccc(-c2nn(Cc3ccc(C)cc3)c(=O)c3noc(C)c23)c1`: 1.18 (inactive) and -0.21.
Turning to `COc1cccc(-n2ccnc2SCc2nc(-c3ccccc3)no2)c1`, the z-score (stronger effect = lower value) is 0.5 (inactive) and the z-score under setting [1] was 0.33.
The matching figures for `O=C(NCCC1=CCCCC1)C1CCN(c2cc(-c3cccc(F)c3)ncn2)CC1`: 1.01 (inactive) and 0.77.
For `Cc1nc(-c2csc(S(=O)(=O)N3CCCC(C(=O)N4CCCCC4)C3)c2)no1` (stereo not drawn) the same measures were 0.63 (inactive) and -0.32.
For `CC(=O)N1CCCN(S(C)(=O)=O)CC1` the same measures were 0.45 (inactive) and 1.28.
For the compound `CC(C)n1cnc(S(=O)(=O)N2CCC(C(=O)N3CCCC3)CC2)c1`, the z-score is 0.57 (inactive) (stronger effect = lower value) and -0.23 under setting [1].
For the compound `CC(=O)N1CCc2cc(N3CC(C(=O)N4CCC5(CC4)OCCO5)CC3=O)ccc21` (stereo not drawn), the z-score was -1.2 (inactive) (stronger effect = lower value) and -0.84 under setting [1].
For `C=CCSc1n[nH]c(NC(C)=O)n1` the same measures were 0.76 (inactive) and 0.64.
For `CN1CCN(CCNC(=O)c2cnc3sc4c(n3c2=O)CCC4)CC1` the same measures were -0.87 (inactive) and -0.3.
In the case of `CCOc1cc(-c2noc(CCCC(=O)Nc3cccnc3)n2)ccc1OC`, the z-score (stronger effect = lower value) is -0.11 (inactive) and the z-score under setting [1] is -0.21.
On to `Cc1nn(-c2ccccc2)c2sc(C(=O)N3CCN(c4cccc(Cl)c4)CC3)cc12`, for which the z-score is, setting by setting: (stronger effect = lower value) 0.97 (inactive); under setting [1], 1.5.
For `COc1ccc(CN2CCCC2c2cc(C)on2)cc1CN1CCOCC1` (stereo not drawn) the same measures were -1.52 (inactive) and -0.66.
For `Cc1ccc(C2C3=C(CCCC3=O)Nc3ccccc3N2C(=O)c2ccccc2)cc1` (stereo not drawn) the same measures were -0.78 (inactive) and 0.3.
In the case of `CN(C)CCCNC(=O)c1sc2ncccc2c1-n1cccc1`, the z-score is -0.76 (inactive) (stronger effect = lower value) and -0.95 under setting [1].
The matching figures for `Cc1ccc(F)c(NS(=O)(=O)c2cc(-c3nc(C(C)(C)C)cs3)cs2)c1`: 0.79 (inactive) and 0.58.
